{"source": "the supplement of paper PMC5662767", "data": [{"test_system": "Drosophila S2 cl14 SmoIP sensor cells", "assay": "normalized SmoIP GFP fluorescence (untreated unstimulated = 0%, untreated Hh-stimulated = 100%); higher = more Smo activation sensor fluorescence", "settings": "stimulation: mock conditioned medium (-Hh); compound concentration: 2 uM; 24 h", "units": {"normalized SmoIP GFP fluorescence": "%"}, "values": [{"compound": "Cc1nc(N)sc1-c1ccnc(Nc2ccc(N3CCOCC3)cc2)n1", "normalized SmoIP GFP fluorescence": 94.3}, {"compound": "C[C@H](NCc1ccc(OCc2cccc(F)c2)cc1)C(N)=O", "note": "[Safinamide-mesilate]", "normalized SmoIP GFP fluorescence": 4.04}, {"compound": "CC(C)C[C@H](NC(=O)[C@@H](NC(=O)c1cccc(-c2ccccc2)n1)[C@@H](C)O)B(O)O", "normalized SmoIP GFP fluorescence": 64.4}, {"compound": "OC[C@H]1O[C@@H](c2ccc(Cl)c(Cc3ccc(O[C@H]4CCOC4)cc3)c2)[C@H](O)[C@@H](O)[C@@H]1O", "normalized SmoIP GFP fluorescence": -7.78}]}]}
